Bioassay records as filed in PubChem.
Most compounds without a hit are left out; they make up all but 19% or so of the library.
HT1080 IDH1KD tx – HT-1080 IDH1 knockdown cell toxicity (counter line); HT-1080 IDH1 knockdown viability, ATP luminescence, 48 h; Potency, µM (highest dose often 46.1 µM), inactives show top-dose activity, negative = toxicity, hits mostly cytotoxic; actives 2% (n = 360,000);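 note: potency is the fitted concentration of half-maximal effect; 0% = DMSO wells and -100% = cell-free medium wells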
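Knockdown cells (IDH1KD HT-1080) received compounds 2 h after plating at 750 cells/well and were kept 48 h at 37 °C in 5% FBS RPMI. A CellTiter-Glo luminescence read gave % activity for curve fitting.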
DT40 TDP1 no CPT – qHTS for Inhibitors of human tyrosyl-DNA phosphodiesterase 1 (TDP1): qHTS in cells in absence of CPT | DT40 Tdp1-/- hTDP1 cells, no CPT, ATP luminescence, 48 h | Potency, µM (highest dose often 46.2 µM), without a hit: at the top dose activity change, negative = growth inhibition, actives largely listed as inhibitors | actives 15% (n = 420,000) | AID 686978, 2013; note: potency is the fitted concentration of half-maximal effect; nearly all actives have a fitted effect of over 55% in size
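Stably hTDP1-transfected Tdp1-null chicken DT40 cells were treated with library compounds minus camptothecin and grown for at least 48 hr at 37 °C, after which cellular ATP was quantified by luminescence.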
DT40 TDP1 CPT – growth inhibition of DT40 Tdp1-/-;hTDP1 cells with camptothecin (screen for TDP1 inhibitors). chicken DT40 Tdp1-/-;hTDP1 cells + 20 nM CPT, ATP luminescence, 48 h. actives 12% (n = 420,000). Potency, µM (titrated, usually from 46.2 µM), without a hit: at the highest dose activity change, negative = growth inhibition, most hits filed as inhibitors; note: potency is the fitted concentration of half-maximal effect; nearly all actives have a fitted effect of over 55% in size
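Cell growth measured by CellTiter-Glo luminescence after a minimum 48 h, 37 C compound exposure with 20 nM CPT in Tdp1-knockout DT40 cells stably expressing hTDP1, seeded 400/well; qHTS titration format.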
HT1080-NT tox – kills 2HG-producing HT-1080-NT fibrosarcoma cells; AID 686970; HT-1080-NT fibrosarcoma viability, CellTiter-Glo ATP luminescence, 48 h; actives 1.6% (n = 360,000); Potency, µM (titrated, usually from 46.1 µM), without a hit: top-dose activity, negative = less viability, hits mostly cytotoxic;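 note: NT is the 2HG producing partner of a matched IDH1 knockdown line; potency is the fitted concentration of half-maximal effect; 0% = DMSO-treated cells and -100% = media-only wells without cells; nearly all actives have a fitted effect of over 55% in size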
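Viability of the 2HG-overproducing fibrosarcoma line after 48 hours of compound exposure at 37 degrees C was determined by luminescence with CellTiter-Glo, and concentration-effect curves were then fitted and categorized.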
IL-1B inflam inh – blocks inflammasome-driven IL-1 beta release | THP-1 LPS/ATP IL-1B secretion, AlphaLISA, 16 h; hits give low values | activity change, % at 57.5 µM | actives 4.7% (n = 360,000); in the data active = activity change below about -50%; inconclusive = mostly about -30% to -49%
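THP-1 cells pretreated 1 hr with compounds (up to 57.5 uM final), then stimulated with LPS (250 ng/mL final) plus ATP (1.25 mM final); secreted IL-1B measured by AlphaLISA after 16 hr, decreased signal indicating inhibition.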
ELG1 repair inh – blocks ELG1-dependent DNA repair in HEK293T cells. HEK293T ELG1-luciferase reporter, luminescence, 16 h; DNA damage induced by 5-fluorouridine. actives 2.3% (n = 330,000). Potency, µM (series often up to 46.1 µM), without a hit: top-dose activity change, negative = inhibition, actives largely listed as inhibitors; note: potency is the fitted concentration of half-maximal effect; nearly all actives have a fitted effect of over 55% in size
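Step one: seed 2,000 cells per well. Step two: pin-transfer compound or DMSO alongside 5-fluorouridine. Step three: incubate 16 hr, 37 °C, 5% CO2. Step four: add ONE-Glo, wait 30 min, read luminescence.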
The depositor's hits bear a star. Unless noted, calls come from the whole dose curve; as a rule, active = well fitted curve in the direction sought with a large enough effect; inconclusive = small, poorly fitted or top-dose-only effect, or another doubt; inactive = no such curve, though single readings can be large; an effect the other way counts as inactive or inconclusive. Unless noted, % is set by controls: 0 for no effect and ±100 for the full control effect.

What do the screens show for `COc1cc(OC)cc(-c2sc3ccc(OC)cc3c2C#CC2(N)CCCCC2)c1`?
HT1080 IDH1KD tx: inconclusive; DT40 TDP1 no CPT: 15µM*; DT40 TDP1 CPT: inconclusive; HT1080-NT tox: inconclusive; IL-1B inflam inh: inconclusive; ELG1 repair inh: -1%

What do the screens show for `CC(Nc1cc(N2CCN(C(=O)C(C)(C)C)CC2)ccc1[N+](=O)[O-])c1ccccc1` (stereo unspecified)?
HT1080 IDH1KD tx: -27%; DT40 TDP1 no CPT: 23µM*; DT40 TDP1 CPT: inconclusive; HT1080-NT tox: -11%; IL-1B inflam inh: -29; ELG1 repair inh: inconclusive

What do the screens show for `COc1cccc(N2CCN(c3c4c(nc5ncnn35)CCC4)CC2)c1`?
HT1080 IDH1KD tx: -22%; DT40 TDP1 no CPT: 16µM*; DT40 TDP1 CPT: inconclusive; HT1080-NT tox: -2%; IL-1B inflam inh: -14; ELG1 repair inh: -29%

Results for Cc1cc(C)cc(C(=O)OCC(=O)NCc2cccs2)c1 ?
HT1080 IDH1KD tx: -10%; DT40 TDP1 no CPT: inconclusive; DT40 TDP1 CPT: inconclusive; HT1080-NT tox: -13%; IL-1B inflam inh: 0; ELG1 repair inh: -16%

What do the screens show for `CC(C)C[C@H](NC(=O)c1nc[nH]c1C(=O)NCCNC(=O)OC(C)(C)C)C(=O)CNCCNC(=O)c1[nH]cnc1C(=O)N[C@@H](C)C(=O)OC(C)(C)C`?
HT1080 IDH1KD tx: 10%; DT40 TDP1 no CPT: inconclusive; DT40 TDP1 CPT: 23µM*; HT1080-NT tox: inconclusive; IL-1B inflam inh: -5; ELG1 repair inh: -3%

What do the screens show for `CCOC(=O)c1sc2ccccc2c1S(=O)(=O)Nc1ccc(OC)c(Cl)c1`?
DT40 TDP1 no CPT: -29%; DT40 TDP1 CPT: inconclusive

Results for Clc1cccc(COn2c(-c3ccc(Cl)cc3Cl)nc3ncccc32)c1 ?
HT1080 IDH1KD tx: inconclusive; DT40 TDP1 no CPT: 21µM*; DT40 TDP1 CPT: inconclusive; HT1080-NT tox: -23%; IL-1B inflam inh: 6; ELG1 repair inh: inconclusive

What do the screens show for `Cc1cc(CNC(=O)COc2cc(F)ccc2[N+](=O)[O-])c2ccccc2n1`?
HT1080 IDH1KD tx: -3%; DT40 TDP1 no CPT: 12µM*; DT40 TDP1 CPT: 12µM*; HT1080-NT tox: -28%; IL-1B inflam inh: -18; ELG1 repair inh: -19%

Results for CC(C)n1nc(C(=O)NNC(=O)c2ccncc2)c2ccccc2c1=O ?
HT1080 IDH1KD tx: -5%; DT40 TDP1 no CPT: -20%; DT40 TDP1 CPT: -6%; HT1080-NT tox: -1%; IL-1B inflam inh: 12; ELG1 repair inh: -17%

Results for COc1ccccc1N1CCN(C(=O)c2cc(-c3cccc(Cl)c3)on2)CC1 ?
HT1080 IDH1KD tx: 10%; DT40 TDP1 no CPT: 13µM*; DT40 TDP1 CPT: inconclusive; HT1080-NT tox: 8%; IL-1B inflam inh: 11; ELG1 repair inh: -26%

Results for O=C(c1ccccc1)c1ccc(OCC(O)CNCc2ccc(Cl)cc2)cc1 (stereo unspecified) ?
HT1080 IDH1KD tx: -14%; DT40 TDP1 no CPT: inconclusive; DT40 TDP1 CPT: inconclusive; HT1080-NT tox: -10%; IL-1B inflam inh: -60*; ELG1 repair inh: -6%

How did CC(C)C(=O)NC(CC(=O)O)c1ccccc1 (stereo unspecified) do in these assays?
HT1080 IDH1KD tx: 6%; DT40 TDP1 no CPT: 5%; DT40 TDP1 CPT: -1%; HT1080-NT tox: 11%; IL-1B inflam inh: 7; ELG1 repair inh: inconclusive

Results for Cc1ccc(-n2c(Cc3ccccc3)n[nH]c2=S)c(C)c1 ?
HT1080 IDH1KD tx: 2%; DT40 TDP1 no CPT: -14%; DT40 TDP1 CPT: 18%; HT1080-NT tox: -10%; IL-1B inflam inh: -67*; ELG1 repair inh: -7%

Results for Brc1ccc2ncnc(Nc3cccc4ccccc34)c2c1 ?
HT1080 IDH1KD tx: inconclusive; DT40 TDP1 no CPT: inconclusive; DT40 TDP1 CPT: inconclusive; HT1080-NT tox: inconclusive; IL-1B inflam inh: -80*; ELG1 repair inh: 2%

What do the screens show for `COc1ccccc1N1CCN(S(=O)(=O)CCNC(=O)CC2CCCCC2)CC1`?
HT1080 IDH1KD tx: 24%; DT40 TDP1 no CPT: 16µM*; DT40 TDP1 CPT: 16µM*; HT1080-NT tox: 4%; IL-1B inflam inh: -3; ELG1 repair inh: 12µM*

How did NC(=O)c1c(NC(=O)c2ccc([N+](=O)[O-])o2)sc2c1CCCC2 do in these assays?
HT1080 IDH1KD tx: inconclusive; DT40 TDP1 no CPT: inconclusive; DT40 TDP1 CPT: inconclusive; HT1080-NT tox: inconclusive; ELG1 repair inh: -7%

Results for COc1ccc(-c2[nH]c(-c3ccc(C)cc3)nc2SCC(=O)NC2CCCC2)cc1 ?
HT1080 IDH1KD tx: inconclusive; DT40 TDP1 no CPT: inconclusive; DT40 TDP1 CPT: inconclusive; HT1080-NT tox: -16%; IL-1B inflam inh: -26; ELG1 repair inh: inconclusive

What do the screens show for `COc1ccc(-c2oc3ncn4nc(-c5ccccc5Br)nc4c3c2-c2ccc(OC)cc2)cc1`?
DT40 TDP1 no CPT: inconclusive; DT40 TDP1 CPT: 5%

How did COCCNC(=O)c1c(C)oc2nc(C)nc(N3CCOCC3)c12 do in these assays?
DT40 TDP1 no CPT: 9%; DT40 TDP1 CPT: 0%

Results for Fc1ccc(-c2nnc3ccc(N4CCc5ccccc5C4)nn23)cc1 ?
HT1080 IDH1KD tx: -20%; DT40 TDP1 no CPT: 8.2µM*; DT40 TDP1 CPT: 9.2µM*; HT1080-NT tox: 0%; IL-1B inflam inh: -89*; ELG1 repair inh: 18µM*

How did COc1ccccc1C(=O)NCCOc1ccc(C(C)(C)C)cc1 do in these assays?
HT1080 IDH1KD tx: -6%; DT40 TDP1 no CPT: 21µM*; DT40 TDP1 CPT: inconclusive; HT1080-NT tox: -7%; IL-1B inflam inh: -9; ELG1 repair inh: -15%

Results for CCCCN1C(=O)C(=O)c2cc(Cl)ccc21 ?
HT1080 IDH1KD tx: 21µM*; DT40 TDP1 no CPT: 0.82µM*; DT40 TDP1 CPT: 1µM*; HT1080-NT tox: 26µM*; IL-1B inflam inh: 38; ELG1 repair inh: inconclusive

Results for O=C(NC(=S)N1CCOCC1)c1cn(-c2ccccc2)nc1-c1ccc(F)cc1 ?
HT1080 IDH1KD tx: -8%; DT40 TDP1 no CPT: inconclusive; DT40 TDP1 CPT: inconclusive; HT1080-NT tox: -12%; IL-1B inflam inh: -25; ELG1 repair inh: -22%

What do the screens show for `CCN1C(=O)[C@H]2[C@@H](c3ccc(-c4ccc(F)cc4)c(OC)c3)N3CCCC[C@@]3(C(=O)OC)[C@H]2C1=O`?
HT1080 IDH1KD tx: -14%; DT40 TDP1 no CPT: 16µM*; DT40 TDP1 CPT: 23µM*; HT1080-NT tox: -29%; IL-1B inflam inh: -74*; ELG1 repair inh: 0%

How did COc1ccc(CCN2C(=O)CC(N3CCN(S(=O)(=O)c4ccccc4)CC3)C2=O)cc1OC (stereo unspecified) do in these assays?
HT1080 IDH1KD tx: 2%; DT40 TDP1 no CPT: inconclusive; DT40 TDP1 CPT: 4%; HT1080-NT tox: -3%; IL-1B inflam inh: -20; ELG1 repair inh: -18%
